{"source": "PubChem BioAssay (Tox21)", "note": "Activity calls are given as the source filed them. The call rests on the fitted dose curve; in most records, active means well fitted curve in the direction sought with a large enough effect in the repeat runs; inconclusive means weak or mixed curves; inactive means flat fitted curve, though single readings scatter. On the % scale 0 is the no-effect control and ±100 the full control effect.", "data": [{"experiment": "qHTS assay to test for compound auto fluorescence at 535 nm (green) in HEK293 cells (AID 720680)", "settings": "green autofluorescence 485/535 nm; series mostly up to 46 µM; fluorescence, % of fluorescein: at the top concentration", "text": "U.S. Tox21 Program National Center for Advancing Translational Sciences [NCATS] NIH Chemical Genomics Center [NCGC] U.S. Environmental Protection Agency [EPA] National Institutes of Environmental Health Sciences [NIEHS] National Toxicology Program [NTP] U.S. Food and Drug Administration [FDA] Tox21 Assay Overview: Compound auto fluorescence often interferes with screening of the compound library against various biological targets and signaling pathways. Some of these compounds may have fluorophoric properties. Such properties may interfere with the assay outputs resulting in false positives and/or negatives. To decrease such complications and ensure the compound activities are relevant in terms of biological response, the Tox21 10K compound library was screened for auto fluorescence. From the fluorophores used as reporter signals in our screening assays, the auto fluorescence equivalencies of compounds against three fluorophores have been evaluated: Triamterene, Fluorescein and Rose Bengal sodium for blue, green and red fluorescence, respectively. The fluorescence intensities were measured using Excitation/Emission wavelengths at 405/460nm, 485/535nm and 540/590nm for blue, green and red labels, respectively. This assay includes the green fluorescence data.\nTox21 Assay Protocol Summary: 2,000 HEK293 cells in 5 uL of culture medium containing 10% dialyzed FBS per well were dispensed into black wall/clear bottom 1536-well plates using a Multidrop Combi Dispenser (Thermo Scientific). The assay plates were incubated for 4-5 hr at 37C to allow cell attachment to the well bottom, followed by the transfer of 23 nL compound or DMSO vehicle by a pintool work station (Kalypsys, San Diego, CA). After the assay plates were incubated overnight at 37C and 5% CO2, fluorescence intensities in the assay plates were measured by an Envision (PerkinElmer, Shelton, CT) plate reader using three labels for measuring blue, green and red fluorescence at […] 460, 535 and 590nm respectively.", "values": [{"smiles": "Cc1ncc(C[n+]2csc(CCOP(=O)(O)O)c2C)c(N)n1", "fluorescence, % of fluorescein": "0.0197% (inactive)"}, {"smiles": "O=C1c2c(O)cccc2[C@H]([C@@H]2O[C@H](CO)[C@@H](O)[C@H](O)[C@H]2O)c2cc(CO)cc(O)c21", "outcome": "inactive"}, {"smiles": "CNCCC=C1c2ccccc2CCc2ccccc21", "fluorescence, % of fluorescein": "0.141% (inactive)"}, {"smiles": "CC(C)=CCC/C(C)=C/CC/C(C)=C/CC/C(C)=C/CC1=C(C)C(=O)c2ccccc2C1=O", "outcome": "inactive"}, {"smiles": "NCC1CCC(C(=O)O)CC1", "note": "(stereo not given)", "fluorescence, % of fluorescein": "-0.0605% [at 18.6 µM] (inactive)"}, {"smiles": "CC(=O)OCC1=C(C(=O)O)N2C(=O)[C@@H](NC(=O)Cc3ccccc3)[C@H]2SC1", "fluorescence, % of fluorescein": "0.319% (inactive)"}, {"smiles": "O=C1C2CC3CC1CC(O)(C3)C2", "fluorescence, % of fluorescein": "0.0228% (inactive)"}, {"smiles": "O=C1CCCCCCCCCCCCCC1", "fluorescence, % of fluorescein": "0.0715% [at 91.3 µM] (inactive)"}, {"smiles": "CN1[C@@H](CC(=O)c2ccccc2)CCC[C@H]1C[C@H](O)c1ccccc1", "fluorescence, % of fluorescein": "0.0207% (inactive)"}, {"smiles": "C=CCc1cc(S(=O)(=O)c2ccc(O)c(CC=C)c2)ccc1O", "fluorescence, % of fluorescein": "-0.0228% [at 91.3 µM] (inactive)"}, {"smiles": "O=C1OC(O)C(C(Cl)Cl)=C1Cl", "note": "(stereo not given)", "fluorescence, % of fluorescein": "-0.0903% [at 95.7 µM] (inactive)"}, {"smiles": "CC(C)c1ccc2sc3ccccc3c(=O)c2c1", "fluorescence, % of fluorescein": "-0.0012% [at 91.3 µM] (inactive)"}, {"smiles": "CCCCCCCCCCCCCCCC(=O)OC[C@H](COP(=O)([O-])OCC[N+](C)(C)C)OC(=O)CCCCCCCCCCCCCCC", "fluorescence, % of fluorescein": "-0.12% (inactive)"}, {"smiles": "CC[N+](CC)(CC)CCC(O)(c1ccccc1)C1CCCCC1", "note": "(stereo not given)", "fluorescence, % of fluorescein": "-0.0255% [at 18.6 µM] (inactive)"}, {"smiles": "Oc1ccc(Cl)cc1C1CCCC1", "fluorescence, % of fluorescein": "-0.0106% [at 91.3 µM] (inactive)"}, {"smiles": "CCN(CC)CCOC[C@H]1O[C@@H](O)[C@H](OCCN(CC)CC)[C@@H](O)[C@@H]1O", "fluorescence, % of fluorescein": "0.0273% (inactive)"}, {"smiles": "c1ccc2cc3c4ccccc4c4ccccc4c3cc2c1", "fluorescence, % of fluorescein": "0.0024% [at 91.3 µM] (inactive)"}, {"smiles": "NCCO/C=C/[C@H](N)C(=O)O", "fluorescence, % of fluorescein": "0.119% (inactive)"}, {"smiles": "CC1(C)S[C@@H]2[C@H](NC(=O)[C@H](N)c3ccc(O)cc3)C(=O)N2[C@H]1C(=O)O", "fluorescence, % of fluorescein": "-0.0009% (inactive)"}, {"smiles": "N[C@@H](Cc1cnc[nH]1)C(=O)O", "fluorescence, % of fluorescein": "0.0512% (inactive)"}, {"smiles": "CCCC(CCC)C(=O)OC1C[C@H]2CC[C@@H](C1)[N+]2(C)C", "note": "(stereo not given in full)", "outcome": "inactive"}, {"smiles": "C=C1C(CCl)(CCl)C2(Cl)C(Cl)C(Cl)C1(Cl)C2(Cl)Cl", "note": "(stereo not given)", "outcome": "inactive"}, {"smiles": "CC(C)OC(=O)Nc1ccc2nc(-c3cscn3)[nH]c2c1", "fluorescence, % of fluorescein": "-0.25% (inactive)"}, {"smiles": "COc1cc2c(c(OC)c1OC)-c1c(cc3c(c1OC)OCO3)C[C@@H](C)[C@](C)(O)C2", "outcome": "inactive"}, {"smiles": "O=C(O)c1cc2cc(Cc3cccnc3)ccc2o1", "fluorescence, % of fluorescein": "0.0062% (inactive)"}, {"smiles": "CC(=O)Nc1ccc(OC(C)=O)cc1", "fluorescence, % of fluorescein": "0.0633% (inactive)"}, {"smiles": "O=P(O)(O)OP(=O)(O)OP(=O)(O)O", "fluorescence, % of fluorescein": "-0.0033% (inactive)"}, {"smiles": "Cc1cc(Br)ccc1NC(=O)CCl", "fluorescence, % of fluorescein": "0.0055% [at 91.3 µM] (inactive)"}, {"smiles": "O=C1c2ccccc2C(=O)C1c1ccc(F)cc1", "fluorescence, % of fluorescein": "0.0204% (inactive)"}, {"smiles": "CCCn1c(=O)[nH]c(=O)c2[nH]cnc21", "fluorescence, % of fluorescein": "0.109% (inactive)"}, {"smiles": "CC(=O)N(C)C", "outcome": "inactive"}, {"smiles": "N[C@H](CO)C(=O)O", "fluorescence, % of fluorescein": "0.0434% (inactive)"}, {"smiles": "COC(=O)[C@H]1[C@H]2C[C@H]3c4[nH]c5ccccc5c4CCN3C[C@H]2CC[C@@H]1O", "fluorescence, % of fluorescein": "0.334% (inactive)"}, {"smiles": "CCCCCCCCCC[N+](C)(CCCCCCCCCC)CCC[Si](OC)(OC)OC", "fluorescence, % of fluorescein": "-0.226% [at 91.3 µM] (inactive)"}, {"smiles": "Cc1cc(CC(C)CC(C)(C)C)n(O)c(=O)c1", "note": "(stereo not given) (tested in a mixture with another compound)", "fluorescence, % of fluorescein": "0.153% (inactive)"}, {"smiles": "O=C1CCC(c2ccccc2)(C2CCN(Cc3ccccc3)CC2)C(=O)N1", "note": "(stereo not given)", "fluorescence, % of fluorescein": "0.151% (inactive)"}, {"smiles": "CCOC(=O)Cc1ccc(-c2ccccc2)cc1", "fluorescence, % of fluorescein": "-0.0638% (inactive)"}, {"smiles": "NC(=S)NS(=O)(=O)c1ccc(N)cc1", "fluorescence, % of fluorescein": "0.0194% (inactive)"}, {"smiles": "CCCCCCOC(=O)c1cccnc1", "fluorescence, % of fluorescein": "0.0467% (inactive)"}, {"smiles": "CC[C@H]1OC(=O)C[C@@H](O)[C@H](C)[C@@H](O[C@@H]2O[C@H](C)[C@@H](O)[C@H](N(C)C)[C@H]2O)[C@@H](CCN2C[C@H](C)C[C@H](C)C2)C[C@@H](C)C(=O)/C=C/C(C)=C/[C@@H]1CO[C@@H]1O[C@H](C)[C@@H](O)[C@@H](OC)[C@H]1OC", "fluorescence, % of fluorescein": "0.0554% (inactive)"}]}]}
